We go through 7 compounds from PubChem BioAssay (Tox21).

A short description of assay [1]: qHTS assay to identify aromatase inhibitors - cell viability counter screen (AID 743084).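 Further: cells stimulated with testosterone during compound exposure; nearly all actives have a fitted effect of over 55% in size.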 Further: potency means the concentration at half of the fitted maximal effect.
The target in assay [2] is Aryl hydrocarbon receptor (Homo sapiens) (UniProt P35869). Nature of the assay: qHTS assay to identify small molecule that activate the aryl hydrocarbon receptor (AhR) signaling pathway (AID 743085).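 Further: HG2L7.5c1 human HepG2 liver cells with stably integrated DRE-driven firefly reporter; series mostly up to about 70 µM; nearly all actives have a fitted effect of over 15% in size.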 Put shortly:
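24 h compound exposure, 37C, HepG2-derived HG2L7.5c1 cells with DRE-responsive luciferase. Readouts: fluorescence viability, then luminescence at room temperature after 30 min.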
(In general: qHTS replaces the single test concentration by a dilution series.)

Assay [3] can be described thus: qHTS assay to identify small molecule that activate the aryl hydrocarbon receptor (AhR) signaling pathway - cell viability counter screen (AID 743086). Further: nearly all actives have a fitted effect of over 45% in size. Further: potency means the concentration at half of the fitted maximal effect. Put shortly:
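HepG2-AhR-luc (HG2L7.5c1) cells, 4000/well, were preincubated 5 h at 37C, exposed to compound in qHTS format for 24 hr at 37C, then given CellTiter-Fluor for 30 min; viability was read as fluorescence in the reporter wells.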

Assay [4] deals with Peroxisome proliferator-activated receptor gamma (Homo sapiens) (UniProt P37231). Nature of the assay: qHTS assay to identify small molecule agonists of the peroxisome proliferator-activated receptor gamma (PPARg) signaling pathway (AID 743094; active means well fitted activation curve with a large enough effect in the signal ratio in the repeat runs, not every such curve was filed as active; the % refers to the signal ratio). Put shortly:
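Quantitative HTS agonist mode: stable HEK293H line with UAS-beta-lactamase reporter under PPARg control, 17 h compound exposure at 37C, fluorescence after 1 h FRET substrate loading at room temperature.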

The nature of assay [5]: qHTS assay for small molecule agonists of the antioxidant response element (ARE) signaling pathway (AID 743202; active means well fitted activation curve with a large enough effect in the signal ratio in the repeat runs, not every such curve was filed as active; the % refers to the signal ratio; further: potency means the concentration at half of the fitted maximal effect). Put shortly:
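Compounds delivered in DMSO to ARE-bla HepG2 cells (2,000 cells/well, pre-incubated 5 h) and left 16 h at 37 C. LiveBLAzer B/G FRET substrate then added for 2 h at RT before fluorescence reading.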

Assay [6] is described as follows: qHTS assay for small molecule agonists of the antioxidant response element (ARE) signaling pathway - cell viability counter screen (AID 743203; calls by dose curve; further: nearly all actives have a fitted effect of over 55% in size; further: potency means the concentration at half of the fitted maximal effect). Put shortly: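 Seeded at 2,000 cells/well, ARE-bla HepG2 cells were incubated 5 hrs before compound addition. After 16 hrs of treatment at 37C with 5% CO2, CellTiter-Glo reagent was added and luminescence read 30 min later.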

Assay [7] in a line: qHTS assay for small molecule activators of the heat shock response signaling pathway - cell viability counter screen (AID 743209). Further: nearly all actives have a fitted effect of over 50% in size. Put shortly: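 First, HSE-bla HeLa cells were seeded at 1500 cells/well and kept overnight at 37 C. Next, compounds were pinned in and incubated 5 h. After the FRET substrate step, CellTiter-Glo was added and luminescence read 30 min later.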
A short description of assay [8]: qHTS assay for small molecule activators of the heat shock response signaling pathway (AID 743210; active means well fitted activation curve with a large enough effect in the signal ratio in the repeat runs, with a control signal flat, not every such curve was filed as active; the % refers to the signal ratio;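 further: HeLa cells with beta-lactamase reporter driven by heat shock elements; series mostly up to about 63 µM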). Put shortly:
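Reporter gene assay: HeLa cells stably bearing an HSE-bla construct, compound treatment 5 h at 37 C, LiveBLAzer substrate 2.5 h at RT, fluorescence intensity.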

A short description of assay [9]: qHTS assay to identify small molecule agonists of the peroxisome proliferator-activated receptor delta (PPARd) signaling pathway - cell viability counter screen (AID 743211). Further: nearly all actives have a fitted effect of over 55% in size. Further: potency means the concentration at half of the fitted maximal effect. In a few lines:
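Luminescent ATP viability assay (CellTiter-Glo, 30 min RT) in UAS-bla HEK293H cells carrying the PPAR delta reporter construct, 3000 cells/well, after a 17 h compound treatment at 37 C.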

A short description of assay [10]: qHTS assay to identify small molecule antagonists of the peroxisome proliferator-activated receptor delta (PPARd) signaling pathway - cell viability counter screen (AID 743213). Further: nearly all actives have a fitted effect of over 50% in size. Further: potency means the concentration at half of the fitted maximal effect. In a few lines: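 HEK293H cells with the PPARd UAS-bla reporter, co-treated 17 h at 37 C with compounds and L165041 (300 nM final), were lysed with CellTiter-Glo. Luminescence indicated viable cell content.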

Assay [11] deals with Peroxisome proliferator-activated receptor delta (Homo sapiens) (UniProt Q03181). Briefly: qHTS assay to identify small molecule antagonists of the peroxisome proliferator-activated receptor delta (PPARd) signaling pathway (AID 743215; active means well fitted inhibition curve with a large enough effect in the signal ratio in the repeat runs, not every such curve was filed as active; the % refers to the signal ratio;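 further: cells stimulated with agonist L165041 at 300 nM final during compound exposure; series mostly up to about 62 µM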). In a few lines:
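Inhibition of L165041-driven (300 nM final) PPARd signaling is scored in HEK293H UAS-bla cells. Exposure lasts 17 h at 37 C; beta-lactamase activity is then read by FRET substrate fluorescence after 2 h at room temperature.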

Assay [12] has as its target Bile acid receptor (Homo sapiens) (UniProt Q96RI1). Briefly: qHTS assay to identify small molecule antagonists of the farnesoid-X-receptor (FXR) signaling pathway (AID 743217; active means well fitted inhibition curve with a large enough effect in the signal ratio in the repeat runs, not every such curve was filed as active; the % refers to the signal ratio). Put shortly:
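Antagonist mode against 50 uM (final) chenodeoxycholic acid stimulation in FXR-bla HEK 293T cells, 16 h at 37 °C. Inhibition detected as reduced beta-lactamase activity via LiveBLAzer B/G FRET fluorescence after 2 h at room temperature.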

The nature of assay [13]: qHTS assay to identify small molecule agonists of the farnesoid-X-receptor (FXR) signaling pathway - cell viability counter screen (AID 743218). Further: nearly all actives have a fitted effect of over 45% in size. In a few lines: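 Cytotoxicity counter-screen run in parallel, same wells: FXR-UAS-bla HEK 293T cells dosed 16 h at 37 C, viability read by CellTiter-Glo luminescence after 30 min at room temperature.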
In assay [14] the target is Bile acid receptor (Homo sapiens) (UniProt Q96RI1). Nature of the assay: qHTS assay to identify small molecule agonists of the farnesoid-X-receptor (FXR) signaling pathway (AID 743220; active means well fitted activation curve with a large enough effect in the signal ratio in the repeat runs, not every such curve was filed as active; the % refers to the signal ratio). Put shortly:
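Beta-lactamase reporter under UAS control in GeneBLAzer FXR HEK 293T cells (5000/well) measured with LiveBLAzer FRET substrate after 2 h at room temperature. Compound exposure lasted 16 h at 37C.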

Assay [15] is described as follows: qHTS assay to identify small molecule antagonists of the farnesoid-X-receptor (FXR) signaling pathway - cell viability counter screen (AID 743221; active means well fitted cell-killing curve with a large enough effect in the repeat runs, not every such curve was filed as active; further: nearly all actives have a fitted effect of over 50% in size; further: potency means the concentration at half of the fitted maximal effect). Put shortly: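 In GeneBLAzer FXR-UAS-bla HEK 293T cells stimulated with 50 uM chenodeoxycholic acid (final), compounds acted for 16 h at 37 C. Viability was assessed afterwards by CellTiter-Glo luminescence.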
Assay [16] deals with Vitamin D3 receptor (Homo sapiens) (UniProt P11473). Nature of the assay: qHTS assay to identify small molecule antagonists of the vitamin D receptor (VDR) signaling pathway (AID 743223; active means well fitted inhibition curve with a large enough effect in the signal ratio in the repeat runs, not every such curve was filed as active; the % refers to the signal ratio). Put shortly:
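Agonist 1alpha,25-dihydroxyvitamin D3 (3 nM in well) was added with each compound to VDR-bla cells preincubated 4 h. Cells stood 16 h at 37C, then FRET substrate 2 h at room temperature; fluorescence intensity recorded.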

Assay [17] is described as follows: qHTS assay to identify small molecule antagonists of the peroxisome proliferator-activated receptor gamma (PPARg) signaling pathway - cell viability counter screen (AID 743194). Further: nearly all actives have a fitted effect of over 55% in size. Further: potency means the concentration at half of the fitted maximal effect. Put shortly:
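PPARg-UAS-bla HEK293H cells were plated, rested 5 h at 37 C, then treated with compounds plus rosiglitazone (50 nM final) for 17 h at 37 C; viability was then read by CellTiter-Glo luminescence after 30 min at room temperature.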

In assay [18] the target is Peroxisome proliferator-activated receptor delta (Homo sapiens) (UniProt Q03181). Nature of the assay: qHTS assay to identify small molecule agonists of the peroxisome proliferator-activated receptor delta (PPARd) signaling pathway (AID 743212; calls by dose curve; further: potency means the concentration at half of the fitted maximal effect). Put shortly:
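A PPARd-bla HEK293H line with beta-lactamase under an Upstream Activator Sequence is treated with compounds at 37 C. Substrate loading for 2 h at room temperature precedes the fluorescence measurement.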

Assay [19] concerns the target Vitamin D3 receptor (Homo sapiens) (UniProt P11473). Nature of the assay: qHTS assay to identify small molecule agonists of the vitamin D receptor (VDR) signaling pathway (AID 743222; calls by dose curve). In a few lines:
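Quantitative HTS agonist-mode screen: compounds in DMSO were pin-transferred onto VDR-bla cells and incubated 16 h at 37C, 5% CO2. Reporter activity was detected with LiveBLAzer B/G FRET substrate after 2 h at room temperature.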

The target in assay [20] is Peroxisome proliferator-activated receptor gamma (Homo sapiens) (UniProt P37231). Briefly: qHTS assay to identify small molecule antagonists of the peroxisome proliferator-activated receptor gamma (PPARg) signaling pathway (AID 743191; calls by dose curve; further: series mostly up to about 63 µM; nearly all actives have a fitted effect of over 30% in size). Put shortly: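 GeneBLAzer PPARg UAS-bla HEK293H cells carrying a UAS-driven beta-lactamase reporter were plated at 3000 cells/well, preincubated 5 h at 37C, then given compound for 17 h at 37C; LiveBLAzer B/G FRET substrate was read after 1 h at room temperature.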

Several values for one entry are separate records, joined by “and”; a condition that tells them apart may be missing. Equal values may be shown once. Inconclusive results are not listed. Activity calls are given as the source filed them. Unless noted, the call rests on the fitted dose curve; in most records, active means well fitted curve in the direction sought with a large enough effect in the repeat runs; inconclusive means weak or mixed curves; inactive means no such curve, though single readings can be large; an effect the other way counts as inactive or inconclusive.

Aryl hydrocarbon receptor (Homo sapiens), sequence (P35869 whole entry, looked up): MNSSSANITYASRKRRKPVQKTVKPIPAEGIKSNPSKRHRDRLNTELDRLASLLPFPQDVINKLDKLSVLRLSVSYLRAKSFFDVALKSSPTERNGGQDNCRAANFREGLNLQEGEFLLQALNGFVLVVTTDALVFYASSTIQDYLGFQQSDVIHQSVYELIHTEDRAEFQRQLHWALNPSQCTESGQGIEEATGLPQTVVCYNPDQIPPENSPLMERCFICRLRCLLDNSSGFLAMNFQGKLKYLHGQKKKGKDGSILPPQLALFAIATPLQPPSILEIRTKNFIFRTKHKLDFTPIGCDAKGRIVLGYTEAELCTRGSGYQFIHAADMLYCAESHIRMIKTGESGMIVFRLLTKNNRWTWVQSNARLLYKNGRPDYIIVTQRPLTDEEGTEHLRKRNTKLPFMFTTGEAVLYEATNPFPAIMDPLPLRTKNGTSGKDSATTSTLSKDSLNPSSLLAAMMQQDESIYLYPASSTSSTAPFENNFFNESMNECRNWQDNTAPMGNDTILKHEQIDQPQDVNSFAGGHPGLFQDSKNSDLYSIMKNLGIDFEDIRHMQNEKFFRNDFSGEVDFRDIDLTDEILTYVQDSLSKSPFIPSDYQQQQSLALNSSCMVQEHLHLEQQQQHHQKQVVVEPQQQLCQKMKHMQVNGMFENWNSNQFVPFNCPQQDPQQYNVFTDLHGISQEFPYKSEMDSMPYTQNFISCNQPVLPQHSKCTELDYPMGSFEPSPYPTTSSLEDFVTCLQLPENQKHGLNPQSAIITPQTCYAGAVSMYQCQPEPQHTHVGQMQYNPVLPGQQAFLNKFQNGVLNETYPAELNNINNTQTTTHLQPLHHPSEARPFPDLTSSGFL
Peroxisome proliferator-activated receptor delta (Homo sapiens), sequence (Q03181 whole entry, looked up): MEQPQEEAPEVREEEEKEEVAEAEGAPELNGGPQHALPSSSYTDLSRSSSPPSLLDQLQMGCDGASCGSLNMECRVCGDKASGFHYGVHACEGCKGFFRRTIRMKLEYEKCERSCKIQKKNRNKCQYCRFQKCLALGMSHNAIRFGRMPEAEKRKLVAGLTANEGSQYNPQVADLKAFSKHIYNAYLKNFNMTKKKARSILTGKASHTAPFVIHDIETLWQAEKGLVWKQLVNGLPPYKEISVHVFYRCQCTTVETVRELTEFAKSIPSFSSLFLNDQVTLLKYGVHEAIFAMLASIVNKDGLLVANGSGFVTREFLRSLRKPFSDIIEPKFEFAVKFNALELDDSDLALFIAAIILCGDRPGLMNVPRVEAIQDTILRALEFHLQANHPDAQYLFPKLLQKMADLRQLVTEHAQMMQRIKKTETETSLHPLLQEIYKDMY
Vitamin D3 receptor (Homo sapiens), sequence (P11473 whole entry, looked up): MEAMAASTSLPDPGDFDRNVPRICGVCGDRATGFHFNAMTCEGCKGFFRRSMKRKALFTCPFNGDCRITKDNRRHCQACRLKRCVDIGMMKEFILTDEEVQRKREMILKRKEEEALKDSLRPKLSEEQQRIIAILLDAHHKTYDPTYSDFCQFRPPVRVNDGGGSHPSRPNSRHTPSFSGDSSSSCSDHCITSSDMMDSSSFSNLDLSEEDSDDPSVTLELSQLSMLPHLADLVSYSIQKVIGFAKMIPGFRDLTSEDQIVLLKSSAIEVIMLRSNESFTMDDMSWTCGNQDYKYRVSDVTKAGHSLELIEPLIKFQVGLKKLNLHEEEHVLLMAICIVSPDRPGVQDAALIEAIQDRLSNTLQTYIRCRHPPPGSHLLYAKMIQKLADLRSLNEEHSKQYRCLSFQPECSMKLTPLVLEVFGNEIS
Bile acid receptor (Homo sapiens), sequence (Q96RI1 whole entry, looked up): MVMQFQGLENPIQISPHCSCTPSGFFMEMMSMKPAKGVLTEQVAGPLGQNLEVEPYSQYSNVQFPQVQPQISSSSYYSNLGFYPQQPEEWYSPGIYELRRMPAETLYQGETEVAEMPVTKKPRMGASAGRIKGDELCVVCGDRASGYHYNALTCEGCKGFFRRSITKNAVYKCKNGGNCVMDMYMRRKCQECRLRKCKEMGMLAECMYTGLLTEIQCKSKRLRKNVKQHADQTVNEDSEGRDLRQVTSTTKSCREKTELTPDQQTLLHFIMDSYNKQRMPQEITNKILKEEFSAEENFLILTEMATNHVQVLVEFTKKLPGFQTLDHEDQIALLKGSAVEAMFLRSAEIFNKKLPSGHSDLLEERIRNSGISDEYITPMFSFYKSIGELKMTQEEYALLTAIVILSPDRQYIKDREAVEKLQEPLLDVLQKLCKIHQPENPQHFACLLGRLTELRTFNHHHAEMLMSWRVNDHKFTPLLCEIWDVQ
Peroxisome proliferator-activated receptor gamma (Homo sapiens), sequence (P37231 whole entry, looked up): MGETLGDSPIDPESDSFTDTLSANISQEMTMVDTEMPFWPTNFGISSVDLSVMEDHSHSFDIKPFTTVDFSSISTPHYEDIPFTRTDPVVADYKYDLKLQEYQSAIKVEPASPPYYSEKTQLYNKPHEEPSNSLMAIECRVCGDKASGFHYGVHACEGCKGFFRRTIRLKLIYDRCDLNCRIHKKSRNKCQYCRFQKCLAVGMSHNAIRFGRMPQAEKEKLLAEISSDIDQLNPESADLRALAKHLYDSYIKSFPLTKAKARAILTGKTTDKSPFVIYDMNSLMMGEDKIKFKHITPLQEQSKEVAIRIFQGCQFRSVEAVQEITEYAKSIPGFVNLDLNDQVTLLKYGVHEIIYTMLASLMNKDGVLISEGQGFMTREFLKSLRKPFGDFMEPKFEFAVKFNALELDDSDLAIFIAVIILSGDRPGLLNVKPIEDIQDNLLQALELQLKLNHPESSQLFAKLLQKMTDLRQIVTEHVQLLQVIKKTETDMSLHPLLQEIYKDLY

Take `CCCCCCCCCCCCCCCCN`: the Potency result in assay [1], in assay [2], in assay [3], in assay [4], in assay [5] and in [6] was “inactive” throughout. Also, the Potency result in [9], in assay [10], in assay [13] and in assay [15] was “inactive” each time. Moreover, the call in [7], in assay [8], in assay [11], in assay [12], in assay [14] and in assay [16] was inactive.
As to `CCCCCO`, the Potency result in assay [1], in [2], in assay [3], in [17], in assay [5] and in assay [6] was “inactive” throughout. The Potency entry in assay [9], in [18], in assay [10] and in assay [13] was “inactive” in each case. In addition, the result in assay [7], in [8], in [11], in assay [12], in assay [14] and in assay [19] was inactive. In assay [16], the result was inactive.
With `CCCCCCCCOCCCN`, the Potency entry in assay [1], in assay [2], in assay [3], in assay [4], in [18] and in assay [15] was “inactive” throughout. For the same compound, the Potency is 54.5 µM (active) in assay [6], 49 µM (active) in assay [9] and 24.5 µM (active) in assay [10]. Moreover, the outcome in assay [7], in assay [8] and in [11] was inactive.
For the compound `CC(C)C[C@H](NC(=O)[C@H](Cc1ccccc1)NC(=O)c1cnccn1)B(O)O`, the Potency in assay [1] is 1.33 µM (active); in [3] it was 376 nM (active) and 335 nM (active); in assay [17], 0.0841 µM (active); in [5] it was 0.0237 µM (active); in assay [6], 0.335 µM (active); in [15], 0.298 µM (active). In addition, the Potency result in [2] is “inactive”. For the same compound, the outcome in assay [7] was inactive.
As to `CC1=C(C)C(=O)C(C(CCCCCC(=O)O)c2ccccc2)=C(C)C1=O` (stereo not given), the Potency entry in assay [1], in [2], in assay [3], in assay [20], in assay [17] and in [6] was “inactive” each time. For the same compound, the Potency entry in assay [9], in [10], in assay [13] and in assay [15] was “inactive” throughout. Besides, the call in assay [7], in [8], in [11], in [12] and in assay [14] was inactive. In addition, in assay [18], the Potency was 29.8 µM (active).
For `OCC(O)c1ccccc1` (stereo not given), the Potency entry in assay [1], in [2], in [3], in [17], in [5] and in assay [6] was “inactive” throughout. In addition, the Potency result in [9], in assay [18], in assay [10], in assay [13] and in [15] was “inactive” throughout. In addition, the call in assay [7], in [8], in assay [11] and in assay [19] was inactive.
As to `Nc1nc(Cl)nc2c1ncn2[C@H]1C[C@H](O)[C@@H](CO)O1`, the Potency result in assay [1], in assay [2], in [3], in assay [17], in [5] and in assay [6] was “inactive” each time. Also, the Potency result in assay [9], in assay [10], in assay [13] and in [15] was “inactive” each time. Moreover, the call in assay [7], in assay [8], in [11], in assay [14], in [19] and in assay [16] was inactive.
